Test results taken from the supplement of paper PMC5662767.
Counter-ions that a name gives are not always drawn.

Tested on: Drosophila S2 cl14 SmoIP sensor cells
Assay: normalized SmoIP GFP fluorescence (untreated unstimulated = 0%, untreated Hh-stimulated = 100%); higher = more Smo activation sensor fluorescence
Settings: compound concentration: 2 uM, 24 h
[1] = stimulation: Hh conditioned medium (+Hh)
[2] = stimulation: mock conditioned medium (-Hh)
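Also: flow cytometry read-out as median GFP intensity of gated cells, compounds added 30 min before Hh-conditioned or mock medium, mock-treated cells serving as unstimulated baseline.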

Structure (SMILES)	normalized SmoIP GFP fluorescence [1]	normalized SmoIP GFP fluorescence [2]
Cc1cc(/C=C/C#N)cc(C)c1Nc1ccnc(Nc2ccc(C#N)cc2)n1 [rilpivirine]	110%	-0.151%
CS(=O)(=O)c1ccc(-c2cnc(N)c(C(=O)Nc3ccccc3)n2)cc1	232%	74.4%
C[N+]1(C)[C@@H]2C[C@@H](OC(=O)C(O)(c3cccs3)c3cccs3)C[C@H]1[C@@H]1O[C@@H]12 [Tiotropium-Bromide-hydrate]	114%	0.334%
CCN(Cc1ccncc1)C(=O)C(CO)c1ccccc1 (stereo not drawn) [tropicamide]	104%	-2.82%
Cc1cc(Nc2ccc(NC(=O)c3ccc(Nc4ccnc5ccccc45)cc3)cc2)nc(N)n1	108%	-3.5%
O=C(Nc1cccc2cccnc12)c1ccc(N2C(=O)[C@@H]3[C@H](C2=O)[C@@H]2C=C[C@H]3C2)cc1 [iwr-1-endo]	114%	-4.92%
O=C1NC(=O)/C(=C/c2ccc(-c3ccc(F)cc3O)o2)S1	99.3%	0.588%
CCCS(=O)(=O)Nc1ccc(F)c(C(=O)c2c[nH]c3ncc(Cl)cc23)c1F	108%	-0.0496%
CN1CCC(NC(=O)c2cc(-c3c(O)cc(O)cc3Oc3ccc([N+](=O)[O-])cc3)on2)CC1	129%	4.56%
CNS(=O)(=O)Cc1ccc2[nH]cc(CCN(C)C)c2c1 [Sumatriptan-succinate]	99.3%	1.57%
C[C@H](NC(=O)/C(C#N)=C/c1cccc(Br)n1)c1ccccc1	86.1%	8.14%
O=C(NCCS(=O)(=O)c1ccc(C(F)(F)F)cn1)c1ccc(Cl)cc1	120%	-14.9%
O=C1CCc2cc(OCCCCc3nnnn3C3CCCCC3)ccc2N1 [Cilostazol]	116%	2.11%
NC(N)=N/N=C/c1c(Cl)cccc1Cl [guanabenz-wy-8678-acetate]	112%	-4.7%
Cc1ccc(NC(=O)c2ccc(CN3CCN(C)CC3)cc2)cc1Nc1nc(-c2cccnc2)cs1 [Masitinib-(AB1010)]	113%	20.6%
CC1(C)CC(=O)c2c(C(F)(F)F)nn(-c3ccc(C(N)=O)c(N[C@H]4CC[C@H](OC(=O)CN)CC4)c3)c2C1	233%	83.8%
Cc1ccc(Nc2nccc(N(C)c3ccc4c(C)n(C)nc4c3)n2)cc1S(N)(=O)=O [pazopanib]	107%	1.95%
Cc1cccc(C)c1OCC(=O)N[C@@H](Cc1ccccc1)[C@@H](O)C[C@H](Cc1ccccc1)NC(=O)[C@H](C(C)C)N1CCCNC1=O [Lopinavir]	117%	6.52%
COc1ccc2c(c1)c(CC(=O)N1CCOCC1)c(C)n2C(=O)c1ccc(Cl)cc1	108%	-2.59%
O=c1oc2cc(O)ccc2s1 [tioxolone]	169%	-1.83%
CC(=O)Nc1nc2c(Oc3cc(-c4ccc(C(F)(F)F)cc4)ncn3)cccc2s1	111%	-4.7%
CCCCCCCCCCCCc1ccc(S(=O)(=O)Nc2nncs2)cc1	111%	1.03%
C[C@@H]1CCO[C@H]2Cn3cc(C(=O)NCc4ccc(F)cc4F)c(=O)c(O)c3C(=O)N12	140%	-15.3%
C[C@@H]1C(=O)O[C@H]2C[C@@]34[C@H]5C[C@@H](C(C)(C)C)[C@]36[C@@H](OC(=O)[C@@H]6O)O[C@@]4(C(=O)O5)[C@]21O [ginkgolide-a]	99.5%	-2.08%
C=CC(=O)Nc1cccc(Oc2nc(Nc3ccc(N4CCN(C)CC4)cc3OC)ncc2Cl)c1	96.5%	19.1%

Structure (SMILES)	normalized SmoIP GFP fluorescence [1]	normalized SmoIP GFP fluorescence [2]
Fc1ccc(C(c2ccc(F)cc2)N2CCN(C/C=C/c3ccccc3)CC2)cc1 [flunarizine-dihydrochloride]	134%	6.74%
CC1CCN(CC[C@H]2CCCN2S(=O)(=O)c2cccc(O)c2)CC1	108%	1.21%
Cc1cc(Nc2cc(CN3CCOCC3)c3nc(C)c(Cc4ccc(Cl)cc4F)n3n2)n[nH]1	109%	-5.53%
CN1CCN(S(=O)(=O)c2ccc(-c3cnc(N)c(C(=O)Nc4cccnc4)n3)cc2)CC1	112%	1.21%
Cc1c(Nc2ncccc2C(=O)O)cccc1C(F)(F)F [flunixin-meglumin]	123%	-12.6%
O=C(Nc1ccc(S(=O)(=O)Nc2ccccc2Cl)c(Cl)c1)c1ccccn1	131%	3.4%
CC1=C(C(=O)OC2CCCCC2)C(c2ccc([N+](=O)[O-])cc2)C2=C(CC(C)(C)CC2=O)N1 (stereo not drawn)	117%	4.26%
CNC(=O)c1cc(COc2nnc(Nc3ccc(Cl)cc3)c3ccoc23)ccn1 [Telatinib-BAY-57-9352]	104%	-14.3%
CCCCOc1ccc(C(=O)Nc2ccc(F)cc2F)cc1	99.9%	-2.08%
Nc1cccc2c1CN(C1CCC(=O)NC1=O)C2=O (stereo not drawn) [Lenalidomide]	115%	28.7%
CC(C)c1noc(N2CCC(COc3ccc(-c4ccc(S(C)(=O)=O)cc4)nc3)CC2)n1	110%	-3.09%
CCOC(=O)[C@H](CCc1ccccc1)N[C@H]1CS[C@H](c2cccs2)CN(CC(=O)O)C1=O [temocapril-hcl]	111%	0.785%
O=C(c1ccc(/C=C/c2n[nH]c3ccccc23)cc1)N1CCNCC1	83%	-1.34%
CCOc1cc(N)c(Cl)cc1C(=O)NCC1CN(Cc2ccc(F)cc2)CCO1 (stereo not drawn) [Mosapride-citrate]	103%	-4.68%
O=C(Nc1cccc(C(F)(F)F)c1)Nc1cc(S(=O)(=O)NC2CC2)ccc1-c1ccsc1	111%	-3.05%
CC(C)n1nc(-c2ccc3oc(N)nc3c2)c2c(N)ncnc21	73.9%	-0.889%
Cc1nccn1CC1CCc2c(c3ccccc3n2C)C1=O (stereo not drawn) [Ondansetron-hydrochloride]	109%	-2.96%
NC(=O)c1ccc(I)c([N+](=O)[O-])c1	115%	-5.22%
Nc1ccc(-c2ccc3ncc4ccc(=O)n(-c5cccc(C(F)(F)F)c5)c4c3c2)cn1 [torin-2]	59.5%	-9.64%
CC(C)CN(C[C@@H](O)[C@H](Cc1ccccc1)NC(=O)O[C@H]1CO[C@H]2OCC[C@H]21)S(=O)(=O)c1ccc(N)cc1 [Darunavir-Ethanolate(Prezista)]	101%	-5.54%
O=C(NC(NC(=S)Nc1ccc(F)c([N+](=O)[O-])c1)C(Cl)(Cl)Cl)C(c1ccccc1)c1ccccc1 (stereo not drawn)	108%	0.815%
Oc1c2ccccc2c2c3c(cccc13)N=N2	121%	66%
CC(C)(C)c1cc(NC(=O)Nc2ccc(-c3cn4c(n3)sc3cc(OCCN5CCOCC5)ccc34)cc2)no1	110%	8.79%
C[C@@H]1C[C@H]2[C@@H]3CCC4=CC(=O)C=C[C@]4(C)[C@@]3(F)[C@@H](O)C[C@]2(C)[C@@]1(O)C(=O)CO [Dexamethasone]	86.8%	5.66%
